Results published in ChEMBL document CHEMBL1961873, “Compounds: GSK PKIS; Assays: Nanosyn kinase panel” (2012).

How the values were obtained:
[1] = molecular target: CDK3/Cyclin E (Homo sapiens) (UniProt P24864+Q00526); conditions: at 1 µM;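 also: each figure is a mean percent inhibition of the CDK3/cyclin E complex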
[2] = molecular target: Cyclin-dependent kinase 4 (Homo sapiens) (UniProt P11802); conditions: at 0.1 µM
[3] = molecular target: Cyclin-dependent kinase 4 (Homo sapiens) (UniProt P11802); conditions: at 1 µM
[4] = molecular target: Cyclin-dependent kinase 5 (Homo sapiens) (UniProt Q00535); conditions: at 0.1 µM
Chain of Cyclin-dependent kinase 5 (Homo sapiens) (Q00535 whole entry, looked up): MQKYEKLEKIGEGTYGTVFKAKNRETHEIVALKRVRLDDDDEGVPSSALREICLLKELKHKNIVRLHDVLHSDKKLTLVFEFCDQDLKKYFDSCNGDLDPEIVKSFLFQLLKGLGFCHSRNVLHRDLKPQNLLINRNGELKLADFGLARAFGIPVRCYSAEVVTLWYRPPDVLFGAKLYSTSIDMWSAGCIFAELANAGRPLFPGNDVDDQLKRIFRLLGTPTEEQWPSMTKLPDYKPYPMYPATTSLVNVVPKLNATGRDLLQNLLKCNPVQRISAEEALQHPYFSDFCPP

[5] = molecular target: Cyclin-dependent kinase 5 (Homo sapiens) (UniProt Q00535); conditions: at 1 µM
[6] = molecular target: Cyclin-dependent kinase 6 (Homo sapiens) (UniProt Q00534); conditions: at 0.1 µM
Chain of Cyclin-dependent kinase 6 (Homo sapiens) (Q00534 whole entry): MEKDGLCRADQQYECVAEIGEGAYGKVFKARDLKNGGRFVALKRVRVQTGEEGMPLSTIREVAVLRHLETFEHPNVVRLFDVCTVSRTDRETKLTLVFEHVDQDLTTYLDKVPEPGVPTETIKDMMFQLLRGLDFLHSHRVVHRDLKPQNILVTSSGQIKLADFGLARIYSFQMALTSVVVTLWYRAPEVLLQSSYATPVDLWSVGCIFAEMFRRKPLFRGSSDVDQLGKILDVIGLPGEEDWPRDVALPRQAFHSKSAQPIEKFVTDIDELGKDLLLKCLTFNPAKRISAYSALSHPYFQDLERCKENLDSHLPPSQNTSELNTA

[7] = molecular target: Cyclin-dependent kinase 6 (Homo sapiens) (UniProt Q00534); conditions: at 1 µM
[8] = molecular target: Dual specificity protein kinase CLK2 (Homo sapiens) (UniProt P49760); conditions: at 0.1 µM
Chain of Dual specificity protein kinase CLK2 (Homo sapiens) (P49760 whole entry, looked up): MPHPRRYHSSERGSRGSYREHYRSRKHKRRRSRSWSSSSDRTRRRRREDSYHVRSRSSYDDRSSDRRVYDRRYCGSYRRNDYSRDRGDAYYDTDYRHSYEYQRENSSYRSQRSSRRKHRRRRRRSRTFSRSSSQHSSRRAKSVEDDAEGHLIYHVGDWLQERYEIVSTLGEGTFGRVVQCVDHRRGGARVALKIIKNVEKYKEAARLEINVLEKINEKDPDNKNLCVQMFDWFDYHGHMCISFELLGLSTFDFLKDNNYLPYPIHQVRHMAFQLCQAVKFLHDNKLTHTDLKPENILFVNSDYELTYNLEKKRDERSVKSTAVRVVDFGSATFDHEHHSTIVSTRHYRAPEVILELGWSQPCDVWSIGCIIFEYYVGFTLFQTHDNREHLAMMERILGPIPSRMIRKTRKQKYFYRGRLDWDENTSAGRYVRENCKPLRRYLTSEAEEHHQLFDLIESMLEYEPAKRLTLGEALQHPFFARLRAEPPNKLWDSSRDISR

[9] = molecular target: Dual specificity protein kinase CLK2 (Homo sapiens) (UniProt P49760); conditions: at 1 µM
[10] = molecular target: Dual specificity protein kinase CLK3 (Homo sapiens) (UniProt P49761); conditions: at 0.1 µM
Chain of Dual specificity protein kinase CLK3 (Homo sapiens) (P49761 whole entry, looked up): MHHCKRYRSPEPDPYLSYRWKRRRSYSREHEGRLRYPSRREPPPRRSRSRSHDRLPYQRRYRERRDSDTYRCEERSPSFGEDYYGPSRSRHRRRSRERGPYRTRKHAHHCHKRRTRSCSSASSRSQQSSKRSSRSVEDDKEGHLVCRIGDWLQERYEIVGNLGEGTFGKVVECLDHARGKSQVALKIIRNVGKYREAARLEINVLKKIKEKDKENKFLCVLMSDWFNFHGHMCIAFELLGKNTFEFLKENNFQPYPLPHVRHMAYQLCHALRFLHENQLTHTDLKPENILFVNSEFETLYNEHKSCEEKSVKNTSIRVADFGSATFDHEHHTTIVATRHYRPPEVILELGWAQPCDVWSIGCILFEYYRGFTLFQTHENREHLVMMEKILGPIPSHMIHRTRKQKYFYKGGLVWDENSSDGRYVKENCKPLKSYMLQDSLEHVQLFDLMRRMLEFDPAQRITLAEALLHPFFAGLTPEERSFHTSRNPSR

[11] = molecular target: Dual specificity protein kinase CLK3 (Homo sapiens) (UniProt P49761); conditions: at 1 µM
[12] = molecular target: Dual specificity tyrosine-phosphorylation-regulated kinase 1A (Homo sapiens) (UniProt Q13627); conditions: at 0.1 µM
[13] = molecular target: Dual specificity tyrosine-phosphorylation-regulated kinase 1A (Homo sapiens) (UniProt Q13627); conditions: at 1 µM
[14] = molecular target: Dual specificity tyrosine-phosphorylation-regulated kinase 1B (Homo sapiens) (UniProt Q9Y463); conditions: at 0.1 µM
Chain of Dual specificity tyrosine-phosphorylation-regulated kinase 1B (Homo sapiens) (Q9Y463 whole entry, looked up): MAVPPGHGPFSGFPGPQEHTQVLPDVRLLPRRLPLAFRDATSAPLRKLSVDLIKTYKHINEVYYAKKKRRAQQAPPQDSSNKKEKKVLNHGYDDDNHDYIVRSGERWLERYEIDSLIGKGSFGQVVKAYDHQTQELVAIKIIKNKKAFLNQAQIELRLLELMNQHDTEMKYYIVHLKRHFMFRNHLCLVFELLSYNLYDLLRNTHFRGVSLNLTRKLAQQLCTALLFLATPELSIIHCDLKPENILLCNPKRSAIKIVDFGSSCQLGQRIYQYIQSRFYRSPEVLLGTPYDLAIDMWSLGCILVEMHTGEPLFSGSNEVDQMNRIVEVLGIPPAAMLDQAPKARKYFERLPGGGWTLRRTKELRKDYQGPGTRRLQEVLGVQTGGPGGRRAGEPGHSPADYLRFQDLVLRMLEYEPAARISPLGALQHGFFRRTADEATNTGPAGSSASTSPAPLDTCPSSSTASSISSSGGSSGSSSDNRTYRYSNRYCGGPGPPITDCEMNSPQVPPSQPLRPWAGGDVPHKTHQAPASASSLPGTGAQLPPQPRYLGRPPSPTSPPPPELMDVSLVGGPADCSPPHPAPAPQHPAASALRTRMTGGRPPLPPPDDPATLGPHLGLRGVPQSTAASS

[15] = molecular target: Dual specificity tyrosine-phosphorylation-regulated kinase 1B (Homo sapiens) (UniProt Q9Y463); conditions: at 1 µM
[16] = molecular target: T1, Dual specificity tyrosine-phosphorylation-regulated kinase 2 (Homo sapiens) (UniProt Q92630); conditions: at 0.1 µM
T1 sequence (whole entry): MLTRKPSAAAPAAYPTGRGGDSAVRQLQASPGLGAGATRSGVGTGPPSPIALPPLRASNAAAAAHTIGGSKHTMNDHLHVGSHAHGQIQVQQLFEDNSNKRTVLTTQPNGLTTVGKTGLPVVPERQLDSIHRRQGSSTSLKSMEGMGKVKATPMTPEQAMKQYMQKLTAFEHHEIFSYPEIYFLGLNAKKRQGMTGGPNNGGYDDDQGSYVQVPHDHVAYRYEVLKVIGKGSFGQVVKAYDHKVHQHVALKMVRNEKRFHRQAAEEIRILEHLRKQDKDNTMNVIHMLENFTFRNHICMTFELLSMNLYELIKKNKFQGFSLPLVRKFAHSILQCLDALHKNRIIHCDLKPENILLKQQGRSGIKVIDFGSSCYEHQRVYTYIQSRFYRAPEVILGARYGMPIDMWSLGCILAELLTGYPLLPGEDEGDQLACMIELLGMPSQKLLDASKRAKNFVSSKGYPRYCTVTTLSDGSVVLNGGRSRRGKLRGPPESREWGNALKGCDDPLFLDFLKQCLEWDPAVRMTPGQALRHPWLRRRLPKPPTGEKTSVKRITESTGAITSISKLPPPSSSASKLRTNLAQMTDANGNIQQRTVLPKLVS

[17] = molecular target: T1, Dual specificity tyrosine-phosphorylation-regulated kinase 2 (Homo sapiens); conditions: at 1 µM
[18] = molecular target: Glycogen synthase kinase-3 alpha (Homo sapiens) (UniProt P49840); conditions: at 0.1 µM
Chain of Glycogen synthase kinase-3 alpha (Homo sapiens) (P49840 2-483 limits assumed): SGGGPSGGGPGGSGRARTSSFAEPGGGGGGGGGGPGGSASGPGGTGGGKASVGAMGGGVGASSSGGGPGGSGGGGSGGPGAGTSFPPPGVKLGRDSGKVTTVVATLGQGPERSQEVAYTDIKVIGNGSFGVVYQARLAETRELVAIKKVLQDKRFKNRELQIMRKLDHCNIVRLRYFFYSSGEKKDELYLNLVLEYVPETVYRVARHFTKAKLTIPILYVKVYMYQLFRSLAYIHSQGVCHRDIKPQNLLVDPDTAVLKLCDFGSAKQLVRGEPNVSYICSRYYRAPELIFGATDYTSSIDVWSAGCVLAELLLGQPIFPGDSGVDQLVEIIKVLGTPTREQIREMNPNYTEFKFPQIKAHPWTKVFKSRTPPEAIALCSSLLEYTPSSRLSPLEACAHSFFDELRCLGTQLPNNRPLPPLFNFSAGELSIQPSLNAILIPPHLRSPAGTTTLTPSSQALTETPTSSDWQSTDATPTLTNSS

[19] = molecular target: Glycogen synthase kinase-3 alpha (Homo sapiens) (UniProt P49840); conditions: at 1 µM
[20] = molecular target: Glycogen synthase kinase-3 beta (Homo sapiens) (UniProt P49841); conditions: at 0.1 µM;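 also: values are mean percent inhibition of GSK3B activity, from the GSK Published Kinase Inhibitor Set (PKIS) screening dataset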
Chain of Glycogen synthase kinase-3 beta (Homo sapiens) (P49841 whole entry, looked up): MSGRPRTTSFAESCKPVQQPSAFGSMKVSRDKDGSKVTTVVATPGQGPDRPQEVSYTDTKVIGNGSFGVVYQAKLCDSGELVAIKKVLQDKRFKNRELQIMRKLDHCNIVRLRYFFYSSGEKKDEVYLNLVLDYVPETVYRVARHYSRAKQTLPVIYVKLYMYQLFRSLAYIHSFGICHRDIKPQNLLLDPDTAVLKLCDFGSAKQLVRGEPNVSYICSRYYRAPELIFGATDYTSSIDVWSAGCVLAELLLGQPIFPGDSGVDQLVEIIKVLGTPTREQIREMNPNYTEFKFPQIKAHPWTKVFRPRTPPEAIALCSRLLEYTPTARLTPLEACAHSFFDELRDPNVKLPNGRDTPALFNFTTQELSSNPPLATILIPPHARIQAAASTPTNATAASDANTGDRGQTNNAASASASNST

Chain of CDK3/Cyclin E (Homo sapiens) (P24864 whole entry, looked up): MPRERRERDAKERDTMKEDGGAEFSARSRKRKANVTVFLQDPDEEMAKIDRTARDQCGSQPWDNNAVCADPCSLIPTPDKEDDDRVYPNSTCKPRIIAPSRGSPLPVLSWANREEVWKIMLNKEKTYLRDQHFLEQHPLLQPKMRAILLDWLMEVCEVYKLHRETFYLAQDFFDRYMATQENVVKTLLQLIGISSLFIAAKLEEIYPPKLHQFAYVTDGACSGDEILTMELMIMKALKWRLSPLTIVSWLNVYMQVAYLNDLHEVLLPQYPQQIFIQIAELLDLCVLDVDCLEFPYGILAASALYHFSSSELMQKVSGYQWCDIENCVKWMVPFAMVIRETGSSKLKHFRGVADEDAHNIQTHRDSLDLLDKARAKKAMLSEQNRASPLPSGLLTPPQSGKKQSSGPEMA
Chain of CDK3/Cyclin E (Homo sapiens) (Q00526 whole entry, looked up): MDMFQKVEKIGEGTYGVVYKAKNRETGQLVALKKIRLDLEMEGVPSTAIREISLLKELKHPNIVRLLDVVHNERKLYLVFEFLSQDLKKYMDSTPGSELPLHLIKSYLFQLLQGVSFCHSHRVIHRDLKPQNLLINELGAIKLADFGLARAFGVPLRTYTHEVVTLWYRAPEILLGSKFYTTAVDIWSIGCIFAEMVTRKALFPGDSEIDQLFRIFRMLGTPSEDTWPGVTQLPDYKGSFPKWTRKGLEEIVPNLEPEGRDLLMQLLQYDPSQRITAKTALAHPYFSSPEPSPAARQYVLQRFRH
Chain of Cyclin-dependent kinase 4 (Homo sapiens) (P11802 whole entry): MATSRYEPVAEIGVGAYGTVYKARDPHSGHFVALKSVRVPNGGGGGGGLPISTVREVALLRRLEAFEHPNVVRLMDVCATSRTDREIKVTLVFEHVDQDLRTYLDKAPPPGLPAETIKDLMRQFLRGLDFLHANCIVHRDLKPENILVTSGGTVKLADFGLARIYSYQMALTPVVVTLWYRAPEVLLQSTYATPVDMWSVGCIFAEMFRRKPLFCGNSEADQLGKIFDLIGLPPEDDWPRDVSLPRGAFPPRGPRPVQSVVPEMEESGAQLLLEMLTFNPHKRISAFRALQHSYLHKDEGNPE

| SMILES | inhibition [1] [%] | inhibition [2] [%] | inhibition [3] [%] | inhibition [4] [%] | inhibition [5] [%] | inhibition [6] [%] | inhibition [7] [%] | inhibition [8] [%] | inhibition [9] [%] | inhibition [10] [%] | inhibition [11] [%] | inhibition [12] [%] | inhibition [13] [%] | inhibition [14] [%] | inhibition [15] [%] | inhibition [16] [%] | inhibition [17] [%] | inhibition [18] [%] | inhibition [19] [%] | inhibition [20] [%] |
| --- | --- | --- | --- | --- | --- | --- | --- | --- | --- | --- | --- | --- | --- | --- | --- | --- | --- | --- | --- | --- |
| COc1cccc(-n2ncc3c(N/N=C/c4ccncc4)ncnc32)c1 | 49.4 | 16.5 | 52.6 | 39.7 | 78.8 | 15.4 | 51.1 | 4.97 | 35 | 4.27 | 19.3 | 28.7 | 72.3 | 16.2 | 53.9 | 14.2 | 58.9 | 85.7 | 90 | 83.4 |
| Nc1nonc1-c1nc2cnccc2n1C1CCCCC1 | 11.3 | 0.8 | 5.81 | 5 | 18 | -5.33 | 1.64 | 3.99 | 39.2 | -0.8 | 2.98 | 34.3 | 78 | 23.4 | 71.2 | -2.75 | -0.12 | 66.1 | 90.8 | 62.5 |
| COc1cc2c(cc1Nc1nc(Nc3ccsc3C(N)=O)c3cc[nH]c3n1)N(C(=O)CN(C)C)CCC2 | -1.3 | 3.79 | 5.67 | 0.94 | -0.24 | 5.85 | 6.19 | 15.6 | 72 | 1.22 | 2.92 | -1.83 | 0.58 | -0.31 | 4.64 | -0.67 | -2.75 | 1.22 | 0.89 | 1.05 |
| COc1cccc(COc2cc(-n3cnc4ccccc43)sc2C(N)=O)c1 | -2.65 | 0.26 | 1.36 | -0.51 | -0.16 | -4.03 | -1 | 0.48 | 1.3 | -0.79 | -0.91 | 0.34 | -0.09 | -0.5 | -2.7 | -0.21 | -2.08 | 1.06 | 3.48 | 0.09 |
| CCn1c(-c2nonc2N)nc2c(C#CC(C)(C)O)ncc(OC[C@@H]3CCCN3)c21 | -4.39 | 0.04 | 1.01 | -0.13 | -0.81 | -2.82 | -5.08 | 1.88 | 9.59 | 0.26 | -0.53 | -0.49 | -0.73 | -2.29 | -1.07 | 0.4 | -2.07 | 9.78 | 44.4 | 9.2 |
| Fc1ccc(-c2ncn(C3CCNCC3)c2-c2ccnc(Oc3ccccc3)n2)cc1 | -2.25 | -3.54 | -2.32 | -3.32 | -2.14 | -6.2 | -4.11 | 0.8 | -0.83 | -3.78 | -4.71 | -2.73 | -2.33 | -4.97 | -5.21 | 1.43 | 0.78 | -1.47 | -2.08 | -2.46 |
| NC(=O)c1sc(-n2cnc3cc(C(F)(F)F)ccc32)cc1OCc1ccccc1Br | -2.44 | 1.17 | 2.92 | 0.88 | 2.08 | -0.56 | -1.42 | 0.89 | 0.1 | -0.27 | -0.53 | -0.2 | 1.95 | -0.04 | 0.72 | 1.75 | 0.34 | 1.61 | 2.55 | 1.16 |
| NS(=O)(=O)c1ccc(-c2ccc3c(NC(=O)C4CC4)n[nH]c3c2)cc1 | 5.48 | 3.11 | 6.7 | 2.07 | 4.41 | 13.7 | 46.3 | 1.09 | -0.2 | 0.84 | 2.75 | 2.37 | 5.69 | 0.86 | 3.29 | 1.63 | 3.47 | 5.27 | 8.87 | 4.15 |
| CCn1c(-c2nonc2N)nc2c(C#CC(C)(C)O)nc(O[C@@H](CN)c3ccccc3)cc21 | -0.03 | 1.37 | 4.92 | 2.41 | 4.69 | -4.5 | 3.24 | 10.2 | 56.3 | -1.43 | 1.71 | 1.79 | 7.95 | 2.3 | 9.96 | -1.27 | 0.08 | 52.7 | 86.1 | 53.4 |
| NS(=O)(=O)c1ccc(N/C=C2\C(=O)Nc3ccc4ncsc4c32)cc1 | 94.7 | 30.7 | 64.6 | 60.7 | 72.8 | 36.8 | 69 | 11.6 | 64.1 | 1.81 | 9.47 | 21.7 | 74.4 | 9.26 | 44.9 | 6.51 | 29 | 25.2 | 62.8 | 26.1 |
| Cc1cc(-c2ccco2)cc(C)c1/C=C/c1cncc(-c2nn[nH]n2)c1 | -1.27 | 0.48 | 2.4 | 0.53 | 1.53 | -2.45 | -0.96 | -1.47 | -2.94 | 0.27 | 0.08 | -0.27 | 2.81 | -0.75 | 0.15 | -0.1 | -1.43 | 0.36 | 0.72 | 0.5 |
| CCn1c(-c2nonc2N)nc2c(C#CCN)ncc(OCCCN)c21 | 2.11 | -2.32 | -2.14 | 1.95 | 1.6 | 0.56 | -5.81 | 1.13 | 0.74 | -0.24 | -1.34 | 1.67 | 4.43 | 5.17 | 7.49 | -2.75 | -1.66 | 0.52 | 9.28 | 3.41 |
| CCn1c(-c2nonc2N)nc2c(C#CC(C)(C)O)ncc(OCC3CCNCC3)c21 | 1.62 | -1.61 | 3.91 | 1.05 | 5.69 | -0.95 | 4.82 | 5.25 | 29.4 | -2.14 | -1.7 | -3.13 | 1.2 | -4.04 | -0.01 | 1.35 | 1.98 | 12.9 | 53.9 | 11.9 |
| COc1cc(C=NNc2ncnc3c2cnn3Cc2ccccc2)ccc1O | 2.73 | 0.2 | 5.23 | 2.79 | 16.2 |  | -0.46 | -0.27 | 3.62 | 0.25 | 9.8 | 3.11 | 9.48 | 3.37 | 8.92 | -4.67 | -1.79 | 5.54 | 19.6 | 5.36 |
